13 compounds from PubChem BioAssay can be followed below.

SMILES strings stand for the structures. The source made the active and inactive calls. Unless noted, the rule behind the calls is not given here.

Test [1] in a line: resazurin metabolic signal in HepG2 cells – cell-based, resazurin fluorescence, 24 h, PK04 Diversity Set, profiling panel (AID 1172). Note: test concentration not given here. Particulars: HepG2 viability, higher = more signal.
Test [2] can be described thus: budding yeast growth changes without added modifier – OD600, strain BY4716, 24 h, basal condition, primary screen (AID 1173). The note with it: S. cerevisiae BY4716 growth, OD600, 24 h; higher = more signal, called active from +8 up or from −8 down.
Test [3] is described as follows: viability profiling in MM1S myeloma cells – cell-based, resazurin fluorescence, basal, 24 h, PK04 Diversity Set, profiling panel (AID 1174).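 Note: MM1S multiple myeloma cell line; test concentration not given here.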 Particulars: higher = more signal, called active from +8 up or from −8 down.
In test [4] the target is Dihydroorotate dehydrogenase (quinone), mitochondrial (Plasmodium falciparum (isolate 3D7)) (UniProt Q08210). As to the kind of experiment: inhibition of P. falciparum DHODH – biochemical, C-terminal His tag, absorbance 600 nm, primary screen (AID 1175).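 Note: recombinant parasite enzyme with a five histidine tag at its C terminus; test concentration not given here.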 Particulars: PfDHODH enzyme, DCIP absorbance 600 nm; higher = more signal, called active from +8 up or from −8 down.
Test [5] can be described thus: inhibition of PAO1 biofilm formation – strain PAO1, LB-PBS medium, absorbance 600 nm, primary screen (AID 1176). Note: test concentration not given here. Particulars: P. aeruginosa PAO1 growth/biofilm, A600, 12 h; higher = more signal.
Test [6] can be described thus: growth modulation of vineyard yeast isolate – strain RM11-1a, OD600, basal, 24 h, primary screen (AID 1177).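 Note: cultures grown under basal conditions with no added stressor; test concentration not given here.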 The note with it: S. cerevisiae RM11-1a growth, OD600, 24 h; higher = more signal, called active from +8 up or from −8 down.
The nature of test [7]: growth of efflux-deficient E. coli DRC39 – strain DRC39, OD650, 24 h, E. coli filamentation inducers, primary screen (AID 1178).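 Note: growth measured as culture turbidity by optical density at 650 nm; test concentration not given here.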 The note with it: E. coli DRC39 acrAB, higher = more signal, called active from +8 up or from −8 down.
Test [8] can be described thus: growth of efflux-deficient E. coli DRC39 – strain DRC39, OD650, 48 h, E. coli filamentation inducers, primary screen (AID 1179).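 Note: screen aims at cell division blockers that make cells filament.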 Particulars: E. coli DRC39 delta-acrAB growth, higher = more signal, called active from +8 up or from −8 down.
A short description of test [9]: viability profiling in RPMI8226 myeloma cells – cell-based, resazurin fluorescence, basal, 24 h, PK04 Diversity Set, profiling panel (AID 1180).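 Note: RPMI8826 multiple myeloma cell line at 5000 cells per well; test concentration not given here.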 The note with it: higher = more signal.
In test [10] the target is E3 ubiquitin-protein ligase XIAP (Homo sapiens) (UniProt P98170). As to the kind of experiment: small molecules binding XIAP protein – biophysical, small-molecule microarray, fluorescence 635 nm, primary screen (AID 1181).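 Note: score merges 667 nm emission and signal to noise over triplicate slides.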 Particulars: higher = more signal.
Chain of E3 ubiquitin-protein ligase XIAP (Homo sapiens) (P98170 whole entry, looked up): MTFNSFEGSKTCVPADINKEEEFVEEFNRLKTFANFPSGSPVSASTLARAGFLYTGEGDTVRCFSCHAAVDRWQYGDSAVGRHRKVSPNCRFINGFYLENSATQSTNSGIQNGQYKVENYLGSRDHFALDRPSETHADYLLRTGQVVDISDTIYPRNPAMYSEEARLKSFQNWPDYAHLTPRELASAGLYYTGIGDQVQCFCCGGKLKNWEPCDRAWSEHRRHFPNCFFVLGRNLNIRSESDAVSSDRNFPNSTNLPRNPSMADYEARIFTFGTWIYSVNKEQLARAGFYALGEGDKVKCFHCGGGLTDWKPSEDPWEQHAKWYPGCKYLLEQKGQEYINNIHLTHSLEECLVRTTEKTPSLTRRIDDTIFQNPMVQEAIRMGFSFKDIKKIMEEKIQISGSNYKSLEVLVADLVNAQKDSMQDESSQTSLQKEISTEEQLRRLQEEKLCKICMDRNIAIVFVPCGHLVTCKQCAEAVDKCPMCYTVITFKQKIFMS

Chain of Dihydroorotate dehydrogenase (quinone), mitochondrial (Plasmodium falciparum (isolate 3D7)) (Q08210 whole entry, looked up): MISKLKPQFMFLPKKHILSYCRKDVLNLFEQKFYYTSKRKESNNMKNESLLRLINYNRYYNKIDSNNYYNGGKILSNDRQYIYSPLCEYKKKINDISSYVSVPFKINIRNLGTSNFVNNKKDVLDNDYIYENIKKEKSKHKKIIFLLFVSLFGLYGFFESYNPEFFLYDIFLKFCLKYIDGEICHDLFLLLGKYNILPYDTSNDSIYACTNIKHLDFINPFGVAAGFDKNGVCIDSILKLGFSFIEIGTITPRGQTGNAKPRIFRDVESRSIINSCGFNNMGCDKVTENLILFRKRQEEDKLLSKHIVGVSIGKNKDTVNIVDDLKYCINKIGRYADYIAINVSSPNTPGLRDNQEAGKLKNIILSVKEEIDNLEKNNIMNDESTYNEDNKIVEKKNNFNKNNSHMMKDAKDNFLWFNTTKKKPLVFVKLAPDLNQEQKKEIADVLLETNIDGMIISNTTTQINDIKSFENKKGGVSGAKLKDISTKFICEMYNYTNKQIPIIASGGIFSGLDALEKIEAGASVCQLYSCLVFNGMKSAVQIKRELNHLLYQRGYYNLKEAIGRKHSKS

For `C=CCOC(=O)[C@@H]1[C@H]2C(=O)O[C@H](c3ccccc3)[C@H](c3ccccc3)N2[C@H](c2ccc(OCCOC(=O)[C@@H]3C[C@@H]4C(=O)N[C@@H](CCCC[N+](C)(C)C)C(=O)N4[C@@H]3c3cccc(OCCO)c3)cc2)[C@@]12C(=O)Nc1ccc(I)cc12`, the z-score is 1.34 in [1]; -1.21 (inactive) in [2]; -0.669 (inactive) in [3]; 1.18 (inactive) in test [5]; 1.98 (inactive) in test [6]; -0.62 (inactive) in test [7]. Further, the z-score was -0.659 (inactive) in test [8] and -0.847 in [9]. The composite z-score in [4] was -5.39 (inactive); in test [10], -0.126.

Consider `COC(=O)[C@@]1(Cc2ccc(F)cc2)[C@H]2c3cc(C(=O)N(C)C)n(CC4CC4)c3C[C@H]2CN1C(=O)c1ccccc1`, for which the z-score was -0.881 in [1]; 1.78 (inactive) in test [2]; -1.37 (inactive) in test [3]; 0.206 (inactive) in test [5]; 0.479 (inactive) in test [6]; -0.868 (inactive) in test [7]. Also, the z-score in test [8] is -0.398 (inactive); in [9], -2.09. The results for the composite z-score in test [4] and in test [10] were -0.0778 (inactive) and 0.454, respectively.

As for `CN1C(=O)C2C=CC(C(O)c3cc(C(F)(F)F)cc(C(F)(F)F)c3)N(N3CCCCC3)C2C1=O` (stereo not given), the z-score was -0.55 in test [1]; 1.36 (inactive) in test [2]; -0.136 (inactive) in [3]; 0.049 (inactive) in test [5]; 2.29 (inactive) in [6]; -0.289 (inactive) in test [7]. For the same compound, the results for the z-score in [8] and in [9] were -0.795 (inactive) and 0.493, respectively. Moreover, the composite z-score in [4] was 0.929 (inactive); in [10] it was -0.295.

In the case of `C=CCOC(=O)[C@H]1[C@@H]2C(=O)O[C@@H](c3ccccc3)[C@@H](c3ccccc3)N2[C@@H](c2ccc(OCCOC(=O)[C@H]3C[C@H]4C(=O)N5CCC[C@H]5C(=O)N4[C@H]3c3ccc(O)cc3)cc2)[C@]12C(=O)Nc1ccccc12`, the z-score was 0.697 in [1]; 1.66 (inactive) in [2]; 0.744 (inactive) in [3]; 3.67 (inactive) in [5]; 1.84 (inactive) in test [6]; -0.0749 (inactive) in test [7]. The z-score in test [8] is -0.13 (inactive); in test [9], 0.435. Also, the composite z-score in test [4] was -0.391 (inactive); in [10], 0.201.

As for `C=CCNC(=O)[C@@H]1[C@H]2C(=O)O[C@H](c3ccccc3)[C@H](c3ccccc3)N2[C@H](c2ccc(OCCO)cc2)[C@@]12C(=O)Nc1ccc(C#CCCO)cc12`, the z-score was -0.13 in test [1]; 1.02 (inactive) in test [2]; -0.185 (inactive) in [3]; 1.66 (inactive) in test [5]; -0.114 (inactive) in test [6]; -0.194 (inactive) in [7]. Also, the z-score in test [8] was 0.184 (inactive); in [9] it was -0.114. The values for the composite z-score in [4] and in [10] were -1.24 (inactive) and -0.157, respectively.

For `CC(C)(C)OC(=O)CC[C@]1(C(=O)NCC(O)CO)COC(c2ccc(OCCCO)cc2)=N1` (stereo not given in full), the z-score in [1] was 0.245; in test [2] it was 0.525 (inactive); in [3], 0.198 (inactive); in [5], 0.826 (inactive); in test [6] it was 1.51 (inactive); in test [7], 0.116 (inactive). In addition, the z-score in test [8] was 0.0752 (inactive); in test [9], 0.467. Besides, the composite z-score in [4] is 0.563 (inactive); in test [10] it was -0.181.

Consider `CC[C@@H]1C=C(C(=O)O)[C@H](c2ccco2)N1S(=O)(=O)c1ccc(C)cc1`, for which the z-score in [1] is -0.456; in test [2] it was 0.538 (inactive); in [3], -0.283 (inactive); in [5] it was 0.449 (inactive); in test [6] it was -0.0109 (inactive); in test [7], -0.721 (inactive). The z-score in test [8] was 0.34 (inactive); in test [9], -0.88. The composite z-score in test [4] was 0.267 (inactive); in [10] it was 0.124.

`COC(=O)[C@@]1(Cc2ccc(OC)cc2)[C@H]2c3cc(C(=O)N(C)C)n(CCN4CNCC4=O)c3C[C@H]2CN1C(=O)c1ccccc1`: the z-score in [1] is 0.642; in test [2] it was 0.124 (inactive); in test [3], 0.622 (inactive); in test [5], 0.371 (inactive); in test [6], -0.188 (inactive); in test [7] it was 0.479 (inactive). In addition, the z-score in [8] was -0.318 (inactive); in test [9], 0.777. Also, the composite z-score in test [4] was -0.72 (inactive); in [10], 0.597.

As for `O=C1OCC=C[C@H]2OC34C=CCN(c5ccc6ccccc6c5)C(=O)[C@H]3N(CCCCCCO)C(=O)[C@@H]4[C@@H]12` (stereo not given in full), the z-score was 0.551 in test [1]; -0.7 (inactive) in test [2]; 0.645 (inactive) in [3]; -0.717 (inactive) in test [5]; -0.472 (inactive) in [6]; 0.841 (inactive) in test [7]. The z-score was 0.982 (inactive) in test [8] and 0.683 in test [9]. Besides, the composite z-score in [4] was -1.24 (inactive); in test [10], 0.086.

In the case of `O=C1O[C@@H](c2ccccc2)[C@@H](c2ccccc2)N2[C@@H](c3ccc(OCCO)cc3)[C@]3(C(=O)Nc4ccccc43)[C@@H](C(=O)NC[C@H](O)c3ccccc3)[C@H]12`, the z-score in test [1] was 0.665; in test [2], 1.33 (inactive); in [3], 0.251 (inactive); in test [5], 2.44 (inactive); in [6], 1.84 (inactive); in test [7] it was 0.0225 (inactive). Also, the z-score in test [8] was -0.348 (inactive); in test [9], -0.0509. Moreover, the results for the composite z-score in test [4] and in test [10] were -0.854 (inactive) and -0.117, respectively.

In the case of `COCCn1c(C(=O)N2CCCC2)cc2c1C[C@H]1CN(C(=O)c3ccccc3)[C@@](Cc3ccc(F)cc3)(C(=O)OC)[C@@H]21`, the z-score in test [1] is 0.203; in test [2], 0.734 (inactive); in test [3], -0.829 (inactive); in [5] it was 0.315 (inactive); in test [6], 0.39 (inactive); in test [7], -0.0243 (inactive). Moreover, the z-score is -0.622 (inactive) in test [8] and -1.37 in [9]. The composite z-score in test [4] was -0.343 (inactive); in test [10], 0.0927.

On to `COC(=O)[C@@]1(Cc2ccccc2)[C@H]2c3cc(C(=O)N4CCCC4)n(Cc4cccc5ccccc45)c3C[C@H]2CN1C(=O)c1ccccc1`, for which the z-score was -1.13 in test [1]; 1.37 (inactive) in test [2]; -1.65 (inactive) in test [3]; -0.347 (inactive) in test [5]; 0.224 (inactive) in [6]; -0.131 (inactive) in test [7]. The z-score in test [8] is -0.0176 (inactive); in test [9], -1.9. The composite z-score was -0.323 (inactive) in [4] and -0.0082 in [10].

Turning to `COCCOC(=O)N1C(=O)[C@@]2(c3cc(C#CCCO)ccc31)[C@H](c1ccc(OCCO)cc1)N1[C@H](c3ccccc3)[C@H](c3ccccc3)OC(=O)[C@H]1[C@@H]2C(=O)N1CCN(c2ncccn2)CC1`, the z-score in test [1] is 0.235; in test [2], 1.37 (inactive); in test [3], 0.327 (inactive); in test [5], 1.27 (inactive); in test [6], 1.24 (inactive); in test [7], -0.448 (inactive). For the same compound, the z-score is -0.327 (inactive) in [8] and 0.52 in [9]. Also, the composite z-score in test [4] is -0.547 (inactive); in test [10] it was -0.212.
